# Measured values reported in PubChem BioAssay (Tox21).
# Results filed as inconclusive are left out. Values without a mark were called inactive. Calls of active or inactive are those of the source. Calls come from the whole dose curve; as a rule, active = well fitted activation curve with a large enough effect in the repeat runs; inconclusive = weak or mixed curves, or effect the other way; inactive = no such curve, though single readings can be large or run the other way.
# Assay: qHTS assay to identify small molecule agonists of the retinoic acid receptor (RAR) signaling pathway (AID 1159553)
# Settings: C3RL4 RARE luciferase reporter, agonist, 6 h; activation: at 73.3 µM (top of the series)
# Source text: National Center for Advancing Translational Sciences [NCATS] NIH Chemical Genomics Center [NCGC] U.S. Environmental Protection Agency [EPA] National Institutes of Environmental Health Sciences [NIEHS] National Toxicology Program [NTP] Assay overview: All-trans Retinoic acid (atRA) is the potent natural metabolite of retinol and plays an important role in normal embryonic development and maintenance of cellular phenotype in adult animals. atRA is the activating ligand for the retinoic acid receptors (RARs) which form heterodimers with retinoid X receptors (RXRs) on the retinoic acid response element (RARE). Through activation of the RAR/RXRs nuclear receptors, atRA regulates the transcription of a large number of protein-coding genes and regulatory RNAs. Intracellular levels of atRA are controlled by the retinol signaling pathway (RSP) that regulates the biosynthesis and catabolism of atRA to maintain physiological levels. Chemicals that interfere with the RSP can cause abnormal intracellular levels of atRA and therefore are potential developmental toxicants. To assess compounds for the potential adverse effect on embryonic development through interfering with retinol signaling, a cell-based RARE luciferase reporter gene assay was used. C3RL4 cell line (OARSA/CFSAN/FDA, Laurel, MD) was used to screen Tox21 10K compound library for identifying activators of the RSP.
# Assay Protocol Summary: C3RL4 cells were seeded at 1,000/well in 5 uL of assay medium into white solid 1,536-well tissue culture plates (Greiner Bio-One North America Inc. Monroe, NC) using a Multidrop Combi (Thermo Scientific, Waltham, MA) dispenser. After incubation at 37 C and 5% CO2 for an overnight, 23 nL of compounds dissolved in DMSO, positive control or DMSO only were transferred by a Pintool station (Kalypsys, San Diego, CA). After 6 hr incubation at 37 C and 5% CO2, 5 uL of Amplite Luciferase reagent (AAT Bioquest Inc. Sunnyvale, CA) was added to each assay plate using a Flying Reagent Dispenser (FRD) (Aurora Discovery, San Diego, CA). Luminescence was quantified on a ViewLux plate reader (PerkinElmer, Waltham, MA) after 30 min incubation at room temperature.
# % is set by controls: 0 for no effect and ±100 for the full control effect; potency is the fitted concentration of half-maximal effect.
Compound,activation,Potency
CC(O)c1ccccc1 (stereo not given),-0.196% [at 94.8 µM],–
COc1ccccc1Oc1c(NS(=O)(=O)c2ccc(C(C)(C)C)cc2)nc(-c2ncccn2)nc1OCCO,0.576%,–
COc1cc(C(=O)NCCCCCC(=O)O)cc(OC)c1OC,-0.286%,–
O=C1c2ccccc2C(=O)c2c(O)c(O)cc(O)c21,0.532%,–
NCCNCCO,0.869% [at 94.8 µM],–
CC(CN(C)C)C(C)(O)Cc1ccc(Cl)cc1 (stereo not given),-7.79%,–
COc1cc(N)c(Cl)cc1C(=O)NC1CCN(CCCOc2ccc(F)cc2)CC1OC (stereo not given),-8.45%,–
CCC1CO1 (stereo not given),0.194%,–
CC1(C)[C@H](C(=O)O)N2C(=O)C[C@H]2S1(=O)=O,0.579%,–
C1C[C@@H]2[C@H]3CC[C@H](C3)[C@@H]2C1,-0.432%,–
C=C1C[C@@]23CC[C@H]4[C@@](C)(CCC[C@@]4(C)C(=O)O[C@@H]4O[C@H](CO)[C@@H](O)[C@H](O)[C@H]4O)[C@@H]2CC[C@]1(O[C@@H]1O[C@H](CO)[C@@H](O)[C@H](O[C@@H]2O[C@H](CO)[C@@H](O)[C@H](O)[C@H]2O)[C@H]1O[C@@H]1O[C@H](CO)[C@@H](O)[C@H](O)[C@H]1O)C3,0.775%,–
O=C1c2ccccc2C(=O)N1CCc1noc(-c2ccc(CN3CCCCCC3)s2)n1,-5%,–
COc1ncnc(NS(=O)(=O)c2ccc(N)cc2)c1OC,0.0647%,–
CCCCCCCCCI,-3.27% [at 94.8 µM],–
CCCC(=O)C(=O)O,-1.17%,–
O=C1NCCN1CCO,-0.892% [at 94.8 µM],–
CC(C)=CC(=O)C=C(C)C,0.0992%,–
CCOC(C)=O,-0.964% [at 94.8 µM],–
CCOC(=O)OC(C)OC(=O)[C@@H]1N2C(=O)[C@@H](NC(=O)[C@H](N)c3ccccc3)[C@H]2SC1(C)C (stereo not given in full),0.378%,–
CCOC(=O)C1=C(C)NC(C)=C(C(=O)OC)C1c1cccc(Cl)c1Cl (stereo not given),-9.09%,–

Compound,activation,Potency
NNC(=O)CP(=O)(c1ccccc1)c1ccccc1,-22%,–
Nc1nnc(-c2ccc([N+](=O)[O-])o2)o1,1.69%,–
CC(=O)OCC[N+](C)(C)C,0.22%,–
O=C1c2ccccc2C(=O)C1c1nc2ccccc2c(Br)c1O,–,24.3 µM (active)
CCC(C)(C)OC,0.633%,–
O=C(Nc1cccc2c(=O)cc(-c3nn[nH]n3)oc12)c1ccc(OCCCCc2ccccc2)cc1,1.61%,–
CC(C)=CCC1C(=O)N(c2ccccc2)N(c2ccccc2)C1=O,2.56%,–
CN1CC(=O)N2[C@H](c3ccc4c(c3)OCO4)c3[nH]c4ccccc4c3C[C@@H]2C1=O,-10.9%,–
CCC1(CO)COCOC1,9.81%,–
CN1C(=O)c2ccccc2C1=O,-10.3%,–
CC(C)(C)CC(=O)OCC(=O)[C@@]1(O)CC[C@H]2[C@@H]3CCC4=CC(=O)C=C[C@]4(C)[C@H]3[C@@H](O)C[C@@]21C,-14.4%,–
Cc1ccccc1N=C(N)Nc1ccccc1C,-0.443%,–
CC(C)(C)C(=O)C(=O)O,-0.0858%,–
COC(=O)CS,-11.8%,–
O=C(O)CCC(=O)C(=O)O,-1.85%,–
CCOC(=O)c1ccc(I)cc1,-0.214% [at 94.8 µM],–
CCC(C)COC(C)=O (stereo not given),17.3%,–
Cc1ccc(Cl)c(Nc2ccccc2C(=O)O)c1Cl,4.37%,–
C=Cc1ccc(S(=O)(=O)O)cc1,-5.46%,–
C=CC(C)(CCC=C(C)C)OC(=O)CC(C)C (stereo not given),2.85%,–
